In PubChem BioAssay AID624330 (Southern Research Specialized Biocontainment Screening …, 2012):
Out of some 340,000 compounds screened, about 2,100 (0.62%) were called active.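 The calls were made as follows: active = first-screen hits whose inhibition reached a set limit at any dose in the follow-up dose series; inconclusive = inhibition above the set first-screen limit but never retested; inactive = the rest.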 These entries were drawn from the full list. Measured potencies and affinities stand elsewhere.

Biological target: Rac GTPase-activating protein 1 (Homo sapiens) (UniProt Q9H0H5)
Sequence (Q9H0H5 whole entry, looked up): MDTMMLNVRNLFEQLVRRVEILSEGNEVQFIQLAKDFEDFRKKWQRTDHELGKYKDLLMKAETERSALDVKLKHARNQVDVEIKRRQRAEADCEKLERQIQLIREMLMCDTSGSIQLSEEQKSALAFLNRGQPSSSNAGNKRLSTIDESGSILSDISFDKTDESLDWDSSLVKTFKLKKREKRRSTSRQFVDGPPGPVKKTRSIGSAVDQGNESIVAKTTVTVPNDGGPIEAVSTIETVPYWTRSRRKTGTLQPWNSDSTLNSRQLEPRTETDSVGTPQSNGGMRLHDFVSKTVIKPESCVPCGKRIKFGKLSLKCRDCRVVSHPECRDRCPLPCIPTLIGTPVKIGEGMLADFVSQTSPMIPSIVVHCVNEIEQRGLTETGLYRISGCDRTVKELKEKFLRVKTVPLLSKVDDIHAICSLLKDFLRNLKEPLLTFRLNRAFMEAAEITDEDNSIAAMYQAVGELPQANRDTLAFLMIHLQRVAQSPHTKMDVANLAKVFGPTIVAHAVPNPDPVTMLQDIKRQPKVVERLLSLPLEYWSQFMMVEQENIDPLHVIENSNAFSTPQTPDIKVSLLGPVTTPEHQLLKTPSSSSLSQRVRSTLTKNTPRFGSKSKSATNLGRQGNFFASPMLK
Assay: blockers of MgcRacGAP-driven Rac1 GTP hydrolysis – biochemical, ADP Hunter fluorescence, primary and confirmatory, confirmation (AID 624330);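 also: fluorescence reports GDP produced by GAP-driven GTP hydrolysis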
Settings: MgcRacGAP-stimulated Rac1 GTP hydrolysis, at 30 µM, active compounds read high, GST-tagged Rac1 F28L mutant substrate

inhibition, inactive:
COCCOc1cc(NC(=O)CS(=O)(=O)CC(=O)N(C)C)c(Cl)cc1Cl -10.1%, O=C(Nc1cccc(Cl)c1)C1C2C=CC3(O2)C1C(=O)N(CCN1CCCCC1)C3C(=O)NC1CCCCC1 (configuration not stated) 4.26%, CCN(CC)C(=O)CN(c1ccc(C)cc1)S(=O)(=O)c1ccc(SC)cc1 3.34%, COc1ccc(C2CC(=O)Nc3ccccc3S2(=O)=O)cc1OC (configuration not stated) 11.4%, O=C(Nc1cccc(C(=O)Nc2ccccc2F)c1)c1ccccc1 -9.87%, CN(C)c1ccc(/C=C/C(=O)c2cccnc2)cc1 10.2%, CN(C)c1ccc(/C=C/c2ccncc2)cc1 16.4%, O=C(CSc1ccc2nnc(-c3cccnc3)n2n1)Nc1ccccc1C(F)(F)F 6.49%, OCC(CO)(CO)N=Cc1cc(Br)ccc1O 8.85%, CCN(CC)c1ccc(N=Cc2cc(Br)ccc2O)cc1 10.9%, Oc1cccc(C=Nc2cccc3ccccc23)c1O -2.71%, Oc1ccc(Cl)cc1C=Nc1ccccc1Br 4.11%, Cc1cccc(C=Nc2ccc3c(c2)oc2ccccc23)c1O 25.6%, Oc1ccc(Cl)cc1/C=N/c1nccs1 3.22%, COc1ccccc1-c1nnc(SCC(=O)Nc2ccc(S(N)(=O)=O)cc2)n1C 7.69%, C[C@H](CO)N1C[C@H](C)[C@H](CN(C)C(=O)Nc2ccc(C(C)(C)C)cc2)OCc2cnnn2CCCC1=O -5.61%, COc1ccc(OC)c(S(=O)(=O)NCC(=O)NC2CCCc3ccccc32)c1 (configuration not stated) 6.06%, O=C(Nc1ccc2c(c1)OCO2)C1CCCN1C(=O)OCc1ccccc1 (configuration not stated) 6.44%, C=CCN(CC=C)CCOc1ccc(OC(C)C)cc1 26.4%, COc1ccc2c(c1)c(C(=O)N/N=C/c1ccc(OC)c(OC)c1)c(C)n2C -2.93%, COc1ccc2nc(C)cc(SCC(=O)N/N=C/c3ccccc3)c2c1 5.43%, COc1ccc2c(c1)c(C(=O)N/N=C/c1cccc(O)c1)c(C)n2C 16.9%, COc1ccc2nc(C)cc(SCC(=O)N/N=C/c3ccc(O)cc3O)c2c1 17.7%, CC(=O)Nc1c2c(nn1-c1ccc(Cl)cc1)CSC2 2.25%, O=C(CCc1ccccc1)NNC(=O)COc1ccccc1 11.8%, Cc1ccc2ccc(C(Nc3cccc(C(F)(F)F)c3)c3cccnc3)c(O)c2n1 (configuration not stated) 10.8%, COc1cc(CCC(=O)OCC(=O)N(CCC#N)c2ccccc2)cc(OC)c1OC 7.7%, COc1cccc(CNCCO)c1OCc1ccccc1Cl 9.99%, COc1cc(CNc2ccc3[nH]c(=O)[nH]c3c2)ccc1OCc1ccc(C)cc1 16.9%, Cc1ccc(NCc2ccccc2OCc2ccccc2F)cc1 11.5%, CCOc1cc(CNC)ccc1OCC(=O)NC(C)(C)C 2.12%, COc1cccc(CNc2ccc3[nH]c(=O)[nH]c3c2)c1OCc1ccc(F)cc1 26.2%, CCOc1cc(CNc2ncn[nH]2)ccc1OCC(=O)NC(C)(C)C 1.46%, COc1cc(CNc2ncn[nH]2)ccc1OCc1cccc(C)c1 8.87%, Oc1ccc(NCc2ccccc2OCc2ccccc2)cc1 11.9%, COc1ccc(C(=O)Nc2ccncc2)c(OC)c1 13.1%, Cn1cc(C(=O)C(=O)NC2CCCCC2)c2ccccc21 10%, COc1ccc(C(CNC(=O)c2ccc(NS(=O)(=O)c3ccc(F)cc3)cc2)N2CCOCC2)cc1 (configuration not stated) 4.8%, CN(CC(=O)Nc1ccc(F)c(F)c1F)C(=O)CN1C(=O)NC2(CCCC2)C1=O 9.6%, CCOC(=O)c1cc2ccc3ccccc3c2oc1=O 8.31%, Cc1ccc2c(c1)nnn2C1CCN(CC(=O)NNC(=O)c2ccco2)CC1 0.28%, CCOc1cccc(CNc2ccc(O)cc2)c1OCc1ccc(Cl)cc1 19.5%, CCOc1cccc(CNc2ccc(O)cc2)c1OCc1ccccc1Cl 29.3%, CCCCCCN1C[C@@H](O)[C@H](n2cc(-c3ccc(F)cc3)nn2)C[C@@H]1c1ccc(C)cc1 6.07%, CNCc1c(OCc2ccccc2F)ccc2ccccc12 -6.3%, O=C1/C(=C\c2ccco2)CCC/C1=C\c1ccco1 38.4%, O=C1/C(=C/c2ccco2)CCc2ccccc21 8.52%, O=C1CNC(=O)/C(=C/c2cccs2)N1 0.05%, O=C1/C(=C\c2ccco2)SC(=S)N1c1ccccc1 23.6%, O=C1C(=Cc2cccs2)C(=O)c2ccccc21 4.2%, O=C1/C(=C\c2ccco2)NC(=S)N1c1ccccc1 21.9%, O=C1NC(=O)/C(=C/c2ccco2)N1 11%, O=C1CNC(=O)/C(=C/c2ccco2)N1 14.3%, O=C(NCc1cccc(Cl)c1)c1ccc(CS(=O)Cc2ccccc2Cl)o1 (configuration not stated) -7.5%, C[C@@H]1CCCCO[C@H](CN(C)C(=O)Nc2ccc3c(c2)OCO3)[C@H](C)CN([C@@H](C)CO)C(=O)c2cc(NS(=O)(=O)c3ccc(Cl)cc3)ccc2O1 10.2%, O=C(CN1CCOc2ccccc21)NCc1ccccc1 -7.36%, O=C(N/N=C\c1ccccn1)C1COc2cc3ccccc3cc2O1 (configuration not stated) 15.9%, CN1/C(=C/C2CC(=O)NC2=O)C(C)(C)c2ccccc21 (configuration not stated) 6.09%, O=c1oc2c(CN3CCCCC3)c(O)ccc2c2c1CCCC2 -1.27%, COc1ccc(-c2noc(CCC(=O)NCCCN3CCC(C)CC3)n2)cc1 8.68%, O=C(COc1ccc(S(=O)(=O)N2CCCC2)cc1)N1CCN(c2ccccc2F)CC1 3.38%, CCN(Cc1ccncc1)C(=O)c1ccc2c(c1)S(=O)(=O)c1ccccc1C2=O -39.1%
